Laboratory results published in PubChem BioAssay AID1159580 (chemical genetic matrix, 2015).
About 2,000 (36%) of roughly 5,500 compounds were called active. Not shown: some 18% with an inconclusive outcome. This is one part of the list. A number with no mark means an inactive call. Cut-off read from the data, not from the text of the source: active = normalized growth mostly below about 0.91 (no sharp cut-off); inconclusive = no clear call, values can overlap the other calls; inactive = mostly above about 0.92.

Assay: chemical genetic growth profiling, strain panel (AID 1159580);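 note: tested at 20 µM; growth read once vehicle control cultures reached saturation at 30 °C; 1 = growth at the plate median or of vehicle wells; lower values mean less growth of the strain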
Settings: S. cerevisiae deletion strains, growth OD

For `C[N+](C)(C)CCOC(=O)CBr`, the normalized growth (locus YDR150W, strain NUM1, active compounds read low) was 1.06 [resistant] (active), the normalized growth (locus YDR363W, strain ESC2, active compounds read low) was 1.05 and the normalized growth (locus YER002W, strain NOP16, active compounds read low) was 1. It also gave a normalized growth (locus YGR078C, strain PAC10, active compounds read low) of 1.02, a normalized growth (locus YMR263W, strain SAP30, active compounds read low) of 1.01 and a normalized growth (locus YNL153C, strain GIM3, active compounds read low) of 1.07. The normalized growth (locus YNL175C, strain NOP13, active compounds read low) was 1.02, the normalized growth (locus YNL197C, strain WHI3, active compounds read low) was 0.985 and the normalized growth (locus YNL224C, strain SQS1, active compounds read low) was 1.01. It also gave a normalized growth (locus YOR083W, strain WHI5 (second series), active compounds read low) of 1.05 and a normalized growth (locus YPL241C, strain CIN2, active compounds read low) of 1.01.
